eIF4E-4G inh – blocks eIF4E binding to eIF4G | P63073+Q04637 | TR-FRET eIF4E-eIF4GI(517-606) binding, 2 h | inhibition, % at 21.7 µM | actives 0.37% (n = 220,000) | AID 782;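 active means inhibition above about 30%, limit read from the data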;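 further: 0% = full FRET control wells and 100% = background wells lacking eIF4GI fragment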
Mcl1-Noxa inh – Mcl-1/Noxa interaction inhibition; Q07820; TR-FRET Mcl-1/Noxa peptide binding, 2 h; actives 1.5% (n = 220,000); AID 1022; inhibition, % at 21.7 µM;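 active means compounds that cut the protein-peptide binding signal by more than 50% relative to plate controls in a single-dose test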;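 further: His-tagged Mcl-1 with rhodamine Noxa BH3 peptide and terbium anti-His antibody; 0% = Mcl-1 plus Noxa peptide wells and 100% = peptide-only wells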
Target sequence (Q07820 whole entry, looked up): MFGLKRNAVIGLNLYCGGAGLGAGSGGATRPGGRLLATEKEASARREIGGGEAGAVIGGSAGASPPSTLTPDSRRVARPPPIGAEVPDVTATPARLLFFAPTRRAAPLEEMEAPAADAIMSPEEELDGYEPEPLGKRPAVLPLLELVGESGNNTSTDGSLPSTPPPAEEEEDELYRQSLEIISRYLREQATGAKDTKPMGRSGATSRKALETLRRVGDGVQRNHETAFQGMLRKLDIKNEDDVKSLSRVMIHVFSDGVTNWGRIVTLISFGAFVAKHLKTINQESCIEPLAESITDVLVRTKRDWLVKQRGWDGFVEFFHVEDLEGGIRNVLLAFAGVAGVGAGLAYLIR
14-3-3 Bad PPI – disrupts binding of bovine 14-3-3 zeta to phospho-Bad peptide. TR-FRET 14-3-3zeta/Dy647-pBad peptide displacement, 1 h. inhibition, % at 21.7 µM. actives 0.71% (n = 220,000). AID 781;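 active means inhibition above about 70%, limit read from the data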;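 further: 0% = full 14-3-3 plus peptide FRET controls and 100% = background without 14-3-3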
Target sequence (P63103 whole entry, looked up): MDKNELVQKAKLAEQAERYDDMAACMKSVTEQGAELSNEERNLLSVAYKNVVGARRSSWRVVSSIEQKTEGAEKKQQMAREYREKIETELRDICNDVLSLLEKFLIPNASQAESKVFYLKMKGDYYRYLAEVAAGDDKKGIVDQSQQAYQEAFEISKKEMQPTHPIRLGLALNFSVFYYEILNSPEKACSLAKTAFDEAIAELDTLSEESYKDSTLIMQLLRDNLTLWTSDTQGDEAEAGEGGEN
Mcl1-Bid inh – Mcl-1/Bid interaction inhibition. AID 1021. TR-FRET Mcl-1/Bid-Dy647 peptide binding, 1536-well. actives 0.97% (n = 220,000). inhibition, % at 21.7 µM. Q07820;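 active means compounds that cut the binding signal by more than half at the single screening dose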;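 further: His-tagged Mcl-1 with europium anti-His antibody binding Bid BH3 peptide; 0% = Mcl-1 plus peptide wells and 100% = peptide-only wells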
Bim-Mcl-1 – human Bim-Mcl-1 interaction inhibition. Q07820. inhibition, % at 10 µM. Bead-based flow cytometry, Bim peptide-Mcl-1 binding. actives 0.1% (n = 190,000). AID 1009; in the data active means inhibition above about 40%;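 further: 0% = no compound tracer wells and 100% = peptide blocker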
MCL1 BIM primary – inhibitors of human MCL1 binding to BIM-BH3 peptide; Q07820; GST-MCL1 / FITC-Bim-BH3 fluorescence polarization; inhibition, % at 10.9 µM; actives 0.68% (n = 320,000);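 active means inhibition above the mean inhibition of all tested compounds plus 3 SD, set per campaign, cut at about 40% in these data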;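 further: 0% = DMSO wells and 100% = unlabeled Bim-BH3 peptide control; higher means more loss of mP so more displacement of Bim peptide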
The depositor's hits bear a star; · = no result given; [ ] = another dose, or the depositor's remark. A selection: hits, their analogues and other compounds. The true share with any hit is near 2.6%.

SMILES	eIF4E-4G inh	Mcl1-Noxa inh	14-3-3 Bad PPI	Mcl1-Bid inh	Bim-Mcl-1	MCL1 BIM primary
O=C(Nc1ccc(N2CCOCC2)cc1)c1ccc2nc(-c3ccco3)c(-c3ccco3)nc2c1	-7.4	32.6	-1.6	-11.7	1.0	4.1
CNc1ccc([N+](=O)[O-])cc1-c1nc2ccccc2[nH]c1=O	17.9	65.1*	72.7*	47.8	·	0.4
O=[N+]([O-])c1cccc(COc2ncnc3cc([N+](=O)[O-])ccc23)c1	5.2	52.5*	8.9	-50.4	·	-1.3
Cc1ccc(S(=O)(=O)N2CCOC2CNC(=O)C(=O)NCCN2CCOCC2)cc1 (configuration not stated)	·	·	·	·	·	1.9
COc1cc(/C=C(\C#N)c2nc3ccccc3[nH]2)ccc1OC(=O)c1ccco1	7.6	18.4	-21.2	-29.1	-7.0	-2.2
CCn1c(SCC(=O)Nc2ccc3c(c2)OCO3)nc2c1c(=O)n(C)c(=O)n2C	-5.2	8.6	3.4	-45.0	2.0	3.1
Cc1ccc(-c2nc(COC(=O)C3=NN(c4ccccc4)C(=O)CC3)cs2)cc1	·	·	·	·	·	0.1
CCOc1ccc(NC(=O)C(c2ccccn2)N(C(=O)CCl)c2ccc(OCC)cc2)cc1 (configuration not stated)	14.1	3.6	-9.0	-20.2	-4.0	5.9
O=C1CCCc2cc3c(cc21)CC1(C3)Cc2cc3c(cc2C1)C(=O)CCC3	-3.0	-7.8	-4.4	-1.6	·	-16.2
Cc1cn2c(-c3cccnc3)nnc2s1	1.8	-2.0	-0.4	-11.4	-3.0	0.3
O=C(COC(=O)c1c2c(nc3ccccc13)/C(=C/c1ccco1)CC2)NC1CCCC1	22.6	98.3*	-9.2	-4.7	5.0	·
CCCCCCCN1C(Nc2ccccc2)=NC[C@@H]1C	·	·	·	·	·	-1.6
CCOC(=O)CN1C(=O)C(=O)N(Cc2ccccc2F)C1=O	·	·	·	·	·	-3.4
O=S(=O)(Nc1cc(Sc2ncn[nH]2)c(O)c2ccccc12)c1ccccc1	26.6	83.2*	70.6*	17.6	4.0	·
Cc1cc(NS(=O)(=O)c2ccc(NC(=O)COc3ccc(Br)cc3)cc2)nc(C)n1	·	·	·	·	·	-2.5
COc1ccc(-c2nnc(SCC(=O)NC(=O)Cc3ccccc3)n2C)cc1	·	·	·	·	·	-28.1
O=C(COC(=O)C1CCN(S(=O)(=O)c2cc([N+](=O)[O-])ccc2Cl)CC1)Nc1ncc(Cl)cc1Cl	22.2	69.1*	19.8	-9.7	0.0	33.0
COc1cccc(/C=C/c2nc(C#N)c(NCC(C)C)o2)c1	·	·	·	·	·	-1.4
CCc1c(C)nc2cc(-c3cccc(Br)c3)[nH]n2c1=O	·	·	·	·	·	-0.8
O=C(Nc1ccccc1)Nc1ccc2ncoc2c1	-2.1	15.3	-8.9	-27.4	91.0*	-0.3
CCOC(=O)c1nn(-c2ccccc2)c(=O)c(C#N)c1C	5.0	-1.7	5.1	21.1	2.0	-6.3
Cc1onc(-c2ccccc2Cl)c1C(=O)OCC(=O)N1CCN(c2ccccc2)CC1	·	·	·	·	·	4.7
CCOC(=O)c1ccc2c(c1)nc(SCC(=O)c1cc3ccccc3o1)n2CC	40.4*	-0.3	-6.3	5.0	0.0	-71.9
NS(=O)(=O)c1ccc(CCNC(=O)c2ccc3ccccc3n2)cc1	1.1	15.5	-5.3	-21.2	0.0	-8.7
Cc1ccc2c(c1)C1C=CCC1C(C(=O)O)N2 (configuration not stated)	65.3*[fluorescence artefact?]	107.3*	85.9*[fluorescence artefact?]	88.6*	9.0	108.1*
SMILES	eIF4E-4G inh	Mcl1-Noxa inh	14-3-3 Bad PPI	Mcl1-Bid inh	Bim-Mcl-1	MCL1 BIM primary
COCCn1c(CN2CCN(C)CC2)nc2c1c(=O)n(C)c(=O)n2C	-2.2	18.6	-1.6	-22.9	0.0	·
COc1ccc(-c2nnc3n2CCCCC3)cc1OC	·	·	·	·	·	1.1
CC(C)Oc1ccc(C(=O)Nc2ccc3c(c2)n(C)c(=O)n3C)cc1	·	·	·	·	·	0.1
c1ccc(Oc2nc3ccccc3n3cccc23)cc1	0.4	8.2	-1.5	67.1*	-2.0	-1.8
Nc1nc(CSc2nc3ccccc3s2)nc(Nc2ccccc2)n1	1.9	72.5*	0.8	13.9	-5.0	3.6
O=C(c1cccc(N2C(=O)C3C4C=CC(C4)C3C2=O)c1)N1CCCCCC1 (configuration not stated)	2.3	7.8	76.9*	-15.1	-2.0	-5.5
Nc1nc(-c2ccc3c(c2)NC(=O)CO3)cs1	2.6	14.6	78.3*	28.2	-1.0	-1.3
CN1CCC(N(C)CC(=O)Nc2ccc3c(c2)OC(F)(F)O3)CC1	-5.6	28.8	44.8	59.8*	·	6.8
O=C1CCCC2=C1C(c1ccc(O)c(O)c1)c1c(ccc3ncccc13)N2 (configuration not stated)	15.8	78.8*	6.5	-44.2	7.0	52.1*
COc1ccc(OC)c(NC(=O)Nc2nnc(N3CCCCC3C)s2)c1 (configuration not stated)	-1.2	20.4	12.4	-29.1	·	4.5
CCCN(CCC)CCNc1c(N2CCN(C(=O)OCC)CC2)c(=O)c1=O	-3.7	64.5*	-2.5	-29.6	0.0	7.8
CCn1nc([N+](=O)[O-])c2c(-c3nc4ccccc4o3)c(N)n(CCCOC)c2c1=O	1.0	52.0*	3.9	26.7	1.0	34.3
O=C(N/N=C/c1sc2ccccc2c1O)c1cccc2ccccc12	1.3	-13.3	-24.7	-33.8	-6.0	-40.0
CC1Cc2ccccc2N1C(=O)CCn1c(=O)sc2ccccc21 (configuration not stated)	-9.1	30.1	-0.8	0.0	·	7.5
CN(CCO)c1nc(N)c2c(N)nc3c(c2c1C#N)CC(=O)N3Cc1cccs1	-5.5	35.9	-5.7	-19.4	6.0	41.4*
Cc1ccc(C(=O)C(C(=O)/C=C/c2ccccc2)=C2SCCCS2)cc1	1.3	2.1	1.6	2.6	58.0*	9.5
CC(=O)c1sc2nc(-c3cccs3)ccc2c1N	-0.7	74.0*	2.4	-58.8	-4.0	30.2
O=C(/C=C\c1ccccc1OC(=O)c1ccccc1F)c1cc2ccccc2o1	1.8	-4.4	-1.9	-27.0	-5.0	-3.5
COc1cc(OC)cc(C(=O)N[C@H](C(=O)OCC(=O)Nc2cccnc2Cl)C(C)C)c1	·	·	·	·	·	-12.4
CCOc1ccc(C2C(C#N)=C(N)SC(N)=C2C#N)cc1OC	4.5	16.6	-11.6	-68.3	0.0	-100.8
Cc1cc(NC(=O)CSc2nc(-c3ccc(F)cc3)cs2)no1	·	85.7*	·	-41.1	1.0	-6.9
Cn1nccc1C(=O)NC1CCN(Cc2ccccc2)CC1	·	·	·	·	·	7.2
COc1ccc2ccccc2c1C1CC(=O)N2CN(C3CCCCC3)CSC2=C1C#N (configuration not stated)	-3.9	62.6*	12.4	-6.3	-8.0	-18.8
CC(=O)c1ccc(S(=O)(=O)Oc2ccc(-c3ccc(C(=O)O)cc3)cc2)cc1	·	·	·	·	·	10.8
CCN(CC)c1ccc(NC(=O)c2ccc3c(c2)c(C)c(C)n3C)cc1	23.3	76.8*	20.9	-4.3	0.0	5.8
O=C1/C(=C/c2ccc(Cl)cc2)NC(=S)N1Cc1cccnc1	-0.4	21.4	-15.7	-26.3	1.0	8.7
O=C1C=Cc2ccccc2/C1=C/c1[nH]c(=O)[nH]c1O	5.9	60.3*	-0.1	-30.4	·	-5.6

Screening data (PubChem BioAssay)
